This is a sample that favours compounds with a hit; in the whole collection about 2.4% have one here.
D2 antagonist: D2 dopamine receptor (human) antagonism | HEK293 TREx D2 cells, calcium flux, dopamine EC80 | 340,000 tested, 2% active | P14416 | inhibition, % at 10 µM | AID 485344; in the data active = inhibition above about 30%; inactive = below that, where a call was filed
Target sequence (P14416 whole entry, looked up): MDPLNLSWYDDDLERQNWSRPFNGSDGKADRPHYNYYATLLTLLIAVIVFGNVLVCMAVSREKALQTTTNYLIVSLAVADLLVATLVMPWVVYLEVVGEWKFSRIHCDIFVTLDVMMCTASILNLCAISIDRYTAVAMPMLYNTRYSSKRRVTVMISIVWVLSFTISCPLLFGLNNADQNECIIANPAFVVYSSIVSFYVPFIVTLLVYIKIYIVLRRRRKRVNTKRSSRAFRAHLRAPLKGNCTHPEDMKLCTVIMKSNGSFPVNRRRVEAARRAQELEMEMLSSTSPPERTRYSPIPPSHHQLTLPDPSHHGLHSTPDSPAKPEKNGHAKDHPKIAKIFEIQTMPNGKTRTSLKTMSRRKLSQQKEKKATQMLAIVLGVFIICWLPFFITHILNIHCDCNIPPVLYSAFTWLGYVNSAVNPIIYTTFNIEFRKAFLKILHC
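Dopamine at EC80 is the agonist stimulus; test compounds precede it by 180 s. Calcium flux read kinetically in a force-coupled, inducible HEK293 T-REx D2 cell line.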
D2 ag-1: activates the human D2 dopamine receptor | P14416 | HEK293 T-REx D2 cells, calcium flux agonist mode | activation, % at 2 µM | 340,000 tested, 0.53% active | AID 485358;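 active = activation over 3 SD above normal in the single-dose calcium agonist read, cut at about 30% in these data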
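Tetracycline-induced HEK293 T-REx cells with force-coupled D2 receptor, plated overnight at 30 C, loaded with no-wash calcium dye. After a 10 s baseline, compound was pin-added and calcium flux read kinetically for 180 s; calcium rises flagged agonists.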
D2 ag-2: human D2 receptor agonism in beta-arrestin assay. activation, % (no concentration beside the values). 360,000 tested, 0.084% active. AID 624465. DiscoveRx PathHunter D2 beta-arrestin, luminescence, 90 min; 100% = 57 uM dopamine signal; in the data active = activation above about 40%; inconclusive = between about 15% and that limit
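DiscoveRx PathHunter D2 beta-arrestin cells (2,100/well) attached overnight, then compound-stimulated 90 min at 37 C in HBSS/10 mM HEPES/0.1% Tween-20 buffer; beta-galactosidase complementation read by luminescence after 1 h at ambient temperature. Dopamine 57 uM final (EC100) as control.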
D2 PAM-1: positive allosteric modulators of human D2 dopamine receptor; potentiation, % (test concentration not listed); P14416; 360,000 tested, 0.23% active; DiscoveRx D2 beta-arrestin cells, luminescence, 90 min; 100% = 57 uM dopamine signal; in the data active = potentiation above about 50%; inconclusive = mostly about 30% to 49%
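PathHunter D2 cells, attached overnight at 37 deg C, received compound in DMSO plus dopamine at EC20 (50 nM final) for 90 min at 37 deg C. Beta-arrestin recruitment was read as luminescence after 1 h with detection reagent at ambient temperature.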
D2 PAM-2: positive allosteric modulators of human D2 dopamine receptor; P14416; AID 485347; HEK293 T-REx D2, calcium flux, EC20 dopamine potentiation; 340,000 tested, 0.34% active; potentiation, % at 10 µM;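 active = potentiation over 3 SD above the plate norm, cut at about 30% in these data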
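Tetracycline-induced Hek293 Trex D2 cells, force-coupled to calcium, loaded with no-wash calcium dye. Compound added with 180 s kinetic read for agonism, then EC20 dopamine and a further 180 s read for potentiation.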
Of the large screens only hits and unclear results are named; the others gave an inactive call.

Cn1c(=O)c(NCCc2ccccc2)c2c3c(cccc31)C(=O)c1ccccc1-2	D2 antagonist 72, D2 ag-1 87
O=C(CN1C(=O)COc2ccc(S(=O)(=O)N3CCCCCC3)cc21)N1CCN(c2ccc(F)cc2)CC1	none (no result: D2 antagonist, D2 ag-2, D2 PAM-1)
Cc1ccc(N(C(=O)c2csnn2)C(C(=O)NC(C)(C)C)c2cccs2)cc1 (stereo unspecified)	none
COc1ccc(C)cc1NC(=O)NCc1ccc(F)cc1	D2 antagonist 53
CC1(C)CC(=O)C/C(=N\NC(=O)C2CC23CCC3)C1 (stereo unspecified)	D2 antagonist 47.1
CCc1ccccc1NC(=O)c1ccc2c(c1)N(Cc1cccc(Cl)c1)C(=O)c1ccccc1S2(=O)=O	none (no result: D2 antagonist, D2 ag-2, D2 PAM-1)
Cc1cc(OCC(=O)NC2CCN(Cc3ccccc3)CC2)c2c(C)cc(=O)oc2c1	D2 antagonist 54
CC(=O)Nc1sc(N/N=C/c2ccccc2F)nc1-c1ccc(C)cc1	D2 ag-2 41
CN(CC(=O)NC(=O)NCc1ccccc1)CC(=O)Nc1ccc(Cl)c(C(F)(F)F)c1	D2 antagonist 35.2
Cc1cccc2c(=O)cc(CSCC(=O)Nc3ccc(Cl)cc3)[nH]c12	none (no result: D2 antagonist, D2 ag-2, D2 PAM-1)
C/C(=N/NC(=O)c1ccc(Br)o1)c1ccncc1	D2 antagonist 38
COCCn1nnnc1CN1CCC(Cc2ccccc2)CC1	D2 PAM-2 38.4
COc1ccc(-n2nc([N+](=O)[O-])c(=NC3CCN(Cc4ccccc4)CC3)n2O)cc1	D2 antagonist 71, D2 ag-2 inconclusive
COCCN1C(=O)c2ccc(C(=O)O)cc2C1=O	D2 PAM-2 38.8
COc1cccc(OC)c1OCCCNC1CCCC1	D2 antagonist 48
CCN1CCN(C(c2ccccc2Cl)c2sc3nc(-c4ccco4)nn3c2O)CC1 (stereo unspecified)	none (no result: D2 antagonist, D2 ag-2, D2 PAM-1)
Cc1ccc(CNc2nc(-c3ccco3)nn2C(=O)c2ccccc2[N+](=O)[O-])cc1	none (no result: D2 antagonist, D2 ag-2, D2 PAM-1)
O=C(CCCN1CCN(c2ccccc2)CC1)c1ccc(F)cc1	none (no result: D2 antagonist, D2 ag-1, D2 PAM-2)
Cn1c(SCc2ccc(C(F)(F)F)cc2)nc2c([nH]c3ccccc32)c1=O	none (no result: D2 antagonist, D2 ag-2, D2 PAM-1)
O=C(CNC(=O)c1cccs1)N/N=C/c1c(F)cccc1Cl	D2 antagonist 31
O=C(O)CCCNC(=O)/C=C/c1ccco1	none
O=C1C2C3C=CC(C3)C2C(=O)N1c1ccccc1 (stereo unspecified)	none (no result: D2 antagonist, D2 ag-1, D2 PAM-2)
Cc1nc2cc(-c3ccccc3)nn2c(C)c1CCC(=O)N1CCN(c2ccccn2)CC1	D2 antagonist 36.3 (no result: D2 ag-2, D2 PAM-1)
COc1ccc(-c2onc3ccc(Cl)cc23)cc1	D2 PAM-1 103.7
COc1cccc(NC(=O)CSC2=C(C#N)C(c3ccco3)C3=C(CCCC3=O)N2)c1 (stereo unspecified)	D2 antagonist 36.9
CCC(=O)N1CCc2cc(Br)cc(S(=O)(=O)CCC(=O)Nc3ccc(Cl)cc3)c21	none (no result: D2 antagonist, D2 ag-2, D2 PAM-1)
Cc1cccn2c(=O)c3cc(C(=O)NCc4ccccc4Cl)sc3nc12	none (no result: D2 antagonist, D2 ag-2, D2 PAM-1)
CCOC(=O)c1c(NC(=O)c2cc(OCC)c(OCC)c(OCC)c2)sc2c1CCCCC2	none (no result: D2 antagonist, D2 ag-2, D2 PAM-1)
Cn1c(NCCc2ccccc2)cc(=O)n(C)c1=O	none
Cc1ccc(CNC(=O)CCc2c(C)nc3c4c(C)cc(C)nc4nn3c2C)cc1	none (no result: D2 antagonist, D2 ag-2, D2 PAM-1)
Cc1ccc(-c2nc(SCCOc3ccccc3C)n3[nH]c(=O)cc3n2)cc1	none (no result: D2 antagonist, D2 ag-2, D2 PAM-1)
CCCCCOc1ccc(Cn2c(=O)oc3ccc(C)cc32)cc1OC	none (no result: D2 antagonist, D2 ag-2, D2 PAM-1)
NC(N)=NCCCC(NC(=O)c1ccccc1)C(=O)Nc1ccc([N+](=O)[O-])cc1 (stereo unspecified)	D2 antagonist 75.2
Cn1nnnc1Sc1ncnc2scc(-c3ccc(C(F)(F)F)cc3)c12	none (no result: D2 ag-2, D2 PAM-1)
O=C(NCC1OCCc2ccccc21)c1cc(COc2ccc(F)cc2Cl)on1 (stereo unspecified)	D2 antagonist 50
CN(C)c1ccc(S(=O)(=O)NCC(=O)NCCOc2ccccc2F)cc1[N+](=O)[O-]	none
CC(C)(C)c1ccc(Oc2ccc(NC(=O)c3cccs3)cn2)cc1	D2 PAM-2 31
COc1ccc(OC)c(NC(=O)NCc2ccc(F)cc2)c1	D2 antagonist 39

Screening data as filed in PubChem.
